{"source": "PubChem BioAssay (EPA / NIEHS)", "note": "Records with an inconclusive call do not appear. Some structures have more than one record in an assay (separate samples or runs), and their calls can disagree. Active and inactive are the calls of the source. The calls were made as follows: active = hit-call score of the fitted dose curve at least 0.9, where 1 is the maximum; inconclusive = response in the unintended direction; inactive = score below 0.9.", "data": [{"biological_target": "Voltage-dependent N-type calcium channel subunit alpha-1B (Rattus norvegicus) (UniProt Q02294)", "assay": "NVS_IC_rCaChN: NovaScreen (NVS) Ion Channel Assay for rat Calcium Channel, Type N (CaChN) (AID 2283317)", "values": [{"smiles": "COP(=O)(OC)OC=C(Cl)Cl", "outcome": "inactive"}, {"smiles": "N#Cc1c(Cl)c(Cl)c(Cl)c(C#N)c1Cl", "outcome": "inactive"}, {"smiles": "CC(C)(C)C(O)/C(=C\\c1ccc(Cl)cc1Cl)n1cncn1", "note": "(stereo not drawn)", "outcome": "inactive"}]}, {"biological_target": "rat Opioid Receptor, Non-selective Binding, Oprm1 (gene 25601) (UniProt P33535)", "sequence (P33535 whole entry, looked up)": "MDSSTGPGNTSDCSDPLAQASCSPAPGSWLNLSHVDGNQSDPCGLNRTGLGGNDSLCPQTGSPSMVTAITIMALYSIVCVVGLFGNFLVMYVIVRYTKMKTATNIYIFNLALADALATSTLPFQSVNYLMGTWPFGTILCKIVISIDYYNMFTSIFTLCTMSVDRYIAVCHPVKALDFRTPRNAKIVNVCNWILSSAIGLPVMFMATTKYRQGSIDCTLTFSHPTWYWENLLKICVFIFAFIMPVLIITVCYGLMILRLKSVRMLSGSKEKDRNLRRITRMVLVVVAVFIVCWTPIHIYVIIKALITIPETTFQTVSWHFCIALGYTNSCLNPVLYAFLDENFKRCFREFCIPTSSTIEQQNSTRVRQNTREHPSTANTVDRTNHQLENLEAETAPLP", "assay": "NVS_GPCR_rOpiate_NonSelective: NovaScreen (NVS) G Protein-Coupled Receptor Assay for rat Opioid Receptor, Non-selective Binding (AID 2283318)", "summary_of_the_method": "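Rat forebrain membranes, cell-free radioligand binding with filter-based scintillation counting, read 1.5 h after dosing. Primary screen in duplicate at 25 uM; actives retested in concentration series. Loss of signal versus DMSO baseline scored.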", "values": [{"smiles": "CCCN(CCOc1c(Cl)cc(Cl)cc1Cl)C(=O)n1ccnc1", "AC50": "14.8 µM (active)"}, {"smiles": "Oc1cc(Cl)ccc1Oc1ccc(Cl)cc1Cl", "outcome": "inactive"}, {"smiles": "Oc1ccc(Cl)cc1Cc1ccccc1", "outcome": "inactive"}, {"smiles": "CC(C)(C)C(O)/C(=C\\c1ccc(Cl)cc1Cl)n1cncn1", "note": "(stereo not drawn)", "outcome": "inactive"}]}, {"test_system": "not listed separately", "assay": "NVS_IC_rCaDHPRCh_L: NovaScreen (NVS) Ion Channel Assay for rat Calcium Channel, Type L, Dihydropyridine Site (CaDHPRCh_L) (AID 2283320)", "method": "NVS_IC_rCaDHPRCh_L is a biochemical, single-readout assay that uses extracted gene-proteins from Rat cortical membranes in a tissue-based cell-free assay. Measurements were taken 1 hour after chemical dosing in a 48-well plate.NVS_IC_rCaDHPRCh_L is one of one assay component(s) measured or calculated from the NVS_IC_rCaDHPRCh_L assay. It is designed to make measurements of radioligand binding, a form of binding reporter, as detected with scintillation counting signals by Filter-based radiodetection technology.Data from the assay component NVS_IC_rCaDHPRCh_L was analyzed into 1 assay endpoint. This assay endpoint, NVS_IC_rCaDHPRCh_L, was analyzed in the positive analysis fitting direction relative to DMSO as the negative control and baseline of activity. Using a type of binding reporter, loss-of-signal activity can be used to understand changes in the binding as they relate to the gene Cacna1a. Furthermore, this assay endpoint can be referred to as a primary readout, because the performed assay has only produced 1 assay endpoint. To generalize the intended target to other relatable targets, this assay endpoint is annotated to the ion channel intended target family, where the subfamily is calcium channel.\nBinding assays used specific radioligands (tritiated, iodinated) with non-radioactive competitive displacement ligands in agonist or antagonist protocols (as indicated) and various reference compounds and inhibitors to titrate specific binding to receptors and transporters. Most enzyme assays (CYPs, kinases, phosphatases, proteases, HDACs) used recombinant protein and specific substrates (fluorescence mostly, some colorimetric and radioactive) and inhibitors, followed by a biochemical separation of substrate and product. All assays for the biochemical HTS were initially run in duplicate at a single concentration (10 uM for CYP450 assays and 25 uM for all others). Assay-chemical combinations meeting a pre-defined threshold (e.g., 30% inhibition and other criteria defined below) were then run in singleton concentration-response format with maximum concentration of 20 uM for CYPs and 50 uM for all others. Each assay was run with positive and negative controls, and concurrent controls on every plate. The follow-up (secondary) screen tested active chemical-pairs in concentration series, as well as a few additional assays not tested in the primary screen, some selected negative inactives, and several cases re-run in the concentration series for confirmatory purposes.", "values": [{"smiles": "CC[C@H](C)[C@H]1O[C@]2(C=C[C@@H]1C)C[C@@H]1C[C@@H](C/C=C(\\C)[C@@H](O[C@H]3C[C@H](OC)[C@@H](O[C@H]4C[C@H](OC)[C@@H](O)[C@H](C)O4)[C@H](C)O3)[C@@H](C)/C=C/C=C3\\CO[C@@H]4[C@H](O)C(C)=C[C@@H](C(=O)O1)[C@]34O)O2", "note": "(tested in a mixture with another compound)", "AC50": "4.89 µM (active)"}, {"smiles": "CCCN(CCOc1c(Cl)cc(Cl)cc1Cl)C(=O)n1ccnc1", "outcome": "inactive"}, {"smiles": "Oc1ccc(Cl)cc1Cc1ccccc1", "AC50": "30.2 µM (active) [middle of 7 runs]"}, {"smiles": "O=S(=O)(O)C(F)(F)C(F)(F)C(F)(F)C(F)(F)C(F)(F)C(F)(F)C(F)(F)C(F)(F)F", "outcome": "inactive"}]}, {"biological_target": "bovine Gamma-Aminobutyric Acid Type A Receptor BDZ, alpha 1 site (GABARa1), GABRA1 (gene 780973) (UniProt P08219)", "sequence (P08219 whole entry, looked up)": "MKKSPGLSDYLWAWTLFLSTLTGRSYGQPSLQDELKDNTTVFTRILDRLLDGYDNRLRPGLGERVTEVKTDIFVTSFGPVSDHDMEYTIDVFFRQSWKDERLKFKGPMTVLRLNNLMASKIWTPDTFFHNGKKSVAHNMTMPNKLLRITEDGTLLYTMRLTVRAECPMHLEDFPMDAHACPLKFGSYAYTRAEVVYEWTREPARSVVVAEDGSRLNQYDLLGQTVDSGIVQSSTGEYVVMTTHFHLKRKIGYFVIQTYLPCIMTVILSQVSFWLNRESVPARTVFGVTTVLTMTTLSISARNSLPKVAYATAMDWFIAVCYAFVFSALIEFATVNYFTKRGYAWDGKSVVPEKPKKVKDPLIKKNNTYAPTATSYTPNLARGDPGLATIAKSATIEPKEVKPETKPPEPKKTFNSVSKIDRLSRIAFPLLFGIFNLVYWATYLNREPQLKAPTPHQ", "assay": "NVS_LGIC_bGABARa1: NovaScreen (NVS) Ligand-Gated Ion Channel Assay for bovine Gamma-Aminobutyric Acid Type A Receptor BDZ, alpha 1 site (GABARa1) (AID 2283321)", "summary_of_the_method": "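Radioligand competition binding on bovine cortical membranes, 0.75 h, filter-based scintillation counting. Primary single concentration 25 uM in duplicate; actives rerun in concentration-response to 50 uM max. Loss of signal fitted versus DMSO.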", "values": [{"smiles": "CC(C)N(C(=O)COc1nnc(C(F)(F)F)s1)c1ccc(F)cc1", "AC50": "14.2 µM (active)"}, {"smiles": "[2H]C1([2H])[n+]2ccccc2-c2cccc[n+]2C1([2H])[2H]", "outcome": "inactive"}, {"smiles": "COP(=S)(OC)Oc1ccc([N+](=O)[O-])cc1", "outcome": "inactive"}]}, {"biological_target": "Sodium channel protein type 1 subunit alpha (Rattus norvegicus) (UniProt P04774)", "assay": "NVS_IC_rNaCh_site2: NovaScreen (NVS) Ion Channel Assay for rat Sodium Channel, Site 2 (NaCh) (AID 2283322);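 also: hit means loss of radioligand binding signal relative to DMSO so AC50 marks displacement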", "summary_of_the_method": "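Membranes: rat forebrain. Format: competitive radioligand displacement, filter separation, scintillation readout, 1 h exposure. Primary screen in duplicate at 25 uM; actives retested in concentration series.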", "values": [{"smiles": "CCCN(CCOc1c(Cl)cc(Cl)cc1Cl)C(=O)n1ccnc1", "AC50": "14.3 µM (active)"}, {"smiles": "Oc1cc(Cl)ccc1Oc1ccc(Cl)cc1Cl", "outcome": "inactive"}, {"smiles": "Oc1ccc(Cl)cc1Cc1ccccc1", "AC50": "10.9 µM (active)", "outcome": "inactive"}, {"smiles": "O=S(=O)(O)C(F)(F)C(F)(F)C(F)(F)C(F)(F)C(F)(F)C(F)(F)C(F)(F)C(F)(F)F", "outcome": "inactive"}]}, {"biological_target": "bovine Gamma-Aminobutyric Acid Type A Receptor BDZ, alpha 5 site (GABARa5), GABRA5 (gene 523515) (UniProt Q08E50)", "sequence (Q08E50 whole entry, looked up)": "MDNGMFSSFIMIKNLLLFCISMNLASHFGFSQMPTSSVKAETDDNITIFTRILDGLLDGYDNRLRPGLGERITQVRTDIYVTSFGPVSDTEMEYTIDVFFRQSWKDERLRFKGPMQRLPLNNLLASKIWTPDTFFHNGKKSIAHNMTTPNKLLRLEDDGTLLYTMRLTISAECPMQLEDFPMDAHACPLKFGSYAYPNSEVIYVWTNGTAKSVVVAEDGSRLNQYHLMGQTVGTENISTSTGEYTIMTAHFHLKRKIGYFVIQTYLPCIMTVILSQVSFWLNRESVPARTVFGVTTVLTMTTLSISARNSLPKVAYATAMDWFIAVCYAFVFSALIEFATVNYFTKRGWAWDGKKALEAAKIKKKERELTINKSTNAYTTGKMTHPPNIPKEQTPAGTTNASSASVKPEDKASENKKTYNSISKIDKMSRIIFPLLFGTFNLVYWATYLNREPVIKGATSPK", "assay": "NVS_LGIC_bGABARa5: NovaScreen (NVS) Ligand-Gated Ion Channel Assay for bovine Gamma-Aminobutyric Acid Type A Receptor BDZ, alpha 5 site (GABARa5) (AID 2283323)", "summary_of_the_method": "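Radioligand competitive displacement binding on bovine hippocampal membranes, read 1 hr after dosing by filter-based scintillation counting. Primary screen at 25 uM in duplicate; actives (e.g. ≥30% inhibition) then run in concentration-response up to 50 uM.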", "values": [{"smiles": "CC[C@H](C)[C@H]1O[C@]2(C=C[C@@H]1C)C[C@@H]1C[C@@H](C/C=C(\\C)[C@@H](O[C@H]3C[C@H](OC)[C@@H](O[C@H]4C[C@H](OC)[C@@H](O)[C@H](C)O4)[C@H](C)O3)[C@@H](C)/C=C/C=C3\\CO[C@@H]4[C@H](O)C(C)=C[C@@H](C(=O)O1)[C@]34O)O2", "note": "(tested in a mixture with another compound)", "AC50": "8.26 µM (active)"}, {"smiles": "CNC(=O)/C=C(\\C)OP(=O)(OC)OC", "outcome": "inactive"}, {"smiles": "O=C(Nc1ccccc1)Nc1cnns1", "AC50": "7.77 µM (active)"}, {"smiles": "O=C(NC(=O)c1c(F)cccc1F)Nc1ccc(OC(F)(F)C(F)OC(F)(F)F)c(Cl)c1", "note": "(stereo not drawn)", "outcome": "inactive"}]}]}
